The values below come from PubChem BioAssay AID1224903 (Bradner/Qi Labs at DFCI, 2016).

“And” between values parts separate entries of the source, which are not always exact repeats. Equal entries are not always repeated. Hit rate of the full screen: of about 66,000 compounds, about 720 (1.1%) were called active. Cut-off read from the data, not from the text of the source: active = normalised signal below about 0.5; inactive = the rest, inconclusive results apart. The full list was thinned out, with actives kept by preference.

The assay deals with Chromobox protein homolog 7 (Homo sapiens) (UniProt O95931). The assay can be described thus: CBX7 chromodomain binding inhibitors, primary screen, biochemical, AlphaScreen (AID 1224903). To be noted: AlphaScreen His6-CBX7 / biotin-H3K27me3 peptide binding, stronger effect = lower value; z-score: measured here: z-score of CBX7 signal.
Chromobox protein homolog 7 (Homo sapiens), sequence (O95931 whole entry, looked up): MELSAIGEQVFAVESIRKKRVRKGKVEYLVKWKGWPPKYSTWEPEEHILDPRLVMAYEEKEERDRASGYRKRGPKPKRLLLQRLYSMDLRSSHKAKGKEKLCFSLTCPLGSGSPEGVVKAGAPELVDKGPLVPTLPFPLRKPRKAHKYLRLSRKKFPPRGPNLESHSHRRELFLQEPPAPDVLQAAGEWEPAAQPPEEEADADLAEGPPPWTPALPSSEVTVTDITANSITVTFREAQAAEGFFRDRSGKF
As to `COc1ccc(OCc2nc(C#N)c(N(C)Cc3ccccc3)o2)cc1`, the normalised signal (fraction of DMSO) is 0.575 (inactive) and the z-score came out at -2.65.
`Cc1ccc(-c2nc(Nc3cccc(C(F)(F)F)c3)c3ccccc3n2)cc1`: the normalised signal (fraction of DMSO) was 1.08 (inactive) and the z-score was 1.39.
In the same order, the values of `CCn1cnc2cc(NCc3ccccn3)ccc21` are 0.316 (active) and -5.49.
In the case of `Cc1ccc2c(c1)C(c1ccc(F)cc1)N(C(=O)c1ccc(C)c(C)c1)CC(=O)N2` (stereo unspecified), the normalised signal (fraction of DMSO) was 0.316 (active) and the z-score was -6.53.
As to `Cc1nc2cc(C(=O)NCc3ccc(F)cc3)ccc2n1-c1cccc(F)c1`, the normalised signal (fraction of DMSO) is 0.995 (inactive) and the z-score is -0.21.
In the same order, the values of `Cc1cc(NCC(C)c2ccccc2)n2ncnc2n1` (stereo unspecified) are 1.03 (inactive) and 0.546.
In the same order, the values of `CN(Cc1ccccc1)S(=O)(=O)c1ccc(C(=O)Nc2nnc(-c3ccccc3Cl)o2)cc1` are 0.095 (active) and -15.2.
For `O=C(CN1C(=O)COc2ccccc21)NCCN1CCc2ccccc2C1`, in that order: 1.06 (inactive) and 1.85.
Consider `COc1cccc(Nc2nc(-c3ccc(Cl)cc3)cs2)c1`, for which the normalised signal (fraction of DMSO) is 0.908 (inactive) and 0.897 (inactive); the z-score was -1.58 and -2.88.
Consider `Cc1cc(N2CCCCC2)nc2ccc(NC(=O)CCC(=O)N3CCN(c4ccc(F)cc4)CC3)cc12`, for which the normalised signal (fraction of DMSO) was 1.05 (inactive) and the z-score is 0.868.
For `O=C(Nc1ccccc1Cl)N1CCCCC1c1cccnc1` (stereo unspecified), in that order: 0.995 (inactive) and -0.051.
For `O=C1C2C3C=CC(C4CC34)C2C(=O)N1Cc1cccnc1` (stereo unspecified), in that order: 0.934 (inactive) and -1.18.
In the same order, the values of `CC(C)c1ccc(OCC(O)Cn2cnc3ccccc32)cc1` (stereo unspecified) are 0.284 (active) and -13.5.
In the case of `COc1cccc(-n2ccnc2SCC(=O)Nc2ccc(Br)cc2)c1`, the normalised signal (fraction of DMSO) was 0.458 (active) and the z-score was -0.719.
In the same order, the values of `CCN(C(=O)Cc1nc(N)n[nH]1)C1(C(=O)Nc2ccc(C)cc2)CCCCC1` are 0.791 (inactive) and -3.79.
In the same order, the values of `CCCNC(=O)c1ccc2c(c1)N(Cc1ccccc1)C(=O)c1ccccc1S2(=O)=O` are 1.14 (inactive) and 2.25.
For `Cc1ccc(NC(=O)CCc2nnc3ccc(NCc4ccccc4Cl)nn23)cc1`, in that order: 0.916 (inactive) and -2.3.
As for `CCCCNC(=O)c1cc(Nc2ccc(CC)cc2)nc2ccccc12`, the normalised signal (fraction of DMSO) is 0.991 (inactive) and the z-score was -0.251.
For `O=C(Nc1ccc(-c2nc3ccccc3o2)c(O)c1)c1cccc(F)c1`, in that order: 1.11 (inactive) and 2.16.
For `O=C1c2ccccc2-c2onc3c(N4CCCC4)ccc1c23`, in that order: 0.367 (active) and -9.89.
Take `Cc1ccc(NC(=O)C2CCCN(S(=O)(=O)c3cccc4cccnc34)C2)cc1F` (stereo unspecified): the normalised signal (fraction of DMSO) is 1.02 (inactive) and the z-score amounted to 0.516.
`CC(=O)Nc1ccc(S(=O)(=O)NCc2ccc(C(=O)NCCc3ccc(C)cc3)cc2)cc1`: the normalised signal (fraction of DMSO) was 1.42 (inactive) and the z-score was 1.84.
`Cc1cc(Nc2ccc(C)c(C)c2)n2ncnc2n1`: the normalised signal (fraction of DMSO) was 1.04 (inactive) and the z-score was 0.609.
